Experimental data as given in the supplement of paper PMC10338343.
± gives the standard deviation.

test system: MILI (PIWIL2) piRISC loaded with L1MC piRNA (26 nt); test: pre-steady-state target cleavage rate (min^-1); guide: L1MC piRNA 5'p-UAACUAAAUACUAUGCAAGCUGUAGG; MIWI and MILI are mouse PIWI proteins and EfPiwi is from a freshwater sponge; tags in brackets are library labels; higher = faster piRNA-guided slicing of the target; conditions: auxiliary factor: 500 nM mouse GTSF1
Summary of the method: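 With or without 500 nM GTSF1 partner protein, 1 nM active affinity-purified piRISC carrying one synthetic guide was mixed with 0.1 nM transcribed, DNA-blocked target RNA library in HEPES–potassium acetate buffer at 33 °C for 0–8 or 0–960 min. Uncleaved targets were sequenced and normalised to depth and to weakly complementary targets, three trials were pooled, and k3 was capped at 0.0001 min^-1. The pre-steady-state cleavage rate came from a burst-and-steady-state fit.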

Sequence | pre-steady-state target cleavage rate
UCCUGGAUCAGCUUGCAUAGAAUAUAGUUA | 0.042 ± 0.012
UCCUGGAUCUGCUUGCAUAGUAUUUAGAAA | 0.0794 ± 0.019
UCCUGGAUGUCGAUGCAUAGUAUAAAGUUA | 0.0643 ± 0.016
UCCUGGAUCAGCUUCCAUUGUAUUUAGUUA | 0.0508 ± 0.0093
UCCUGGAUGUCGAAGCAUAAUAUUUAGUUA | 0.0097 ± 0.0039
UCCUGGAUGUCGAUGCAUAAUAUUUAGUUA | 0.0556 ± 0.013
UCCUGGAACAGCUUGCUAUGUAUUUAGUAA | 0.0125 ± 0.0054
UCCUGGAUGUCCUUGCAUAGUAUUAUCUUA | 0.0177 ± 0.0079
UCCUCCUACAGCUUGCAUAGUAUAAUCAAA | 0.122 ± 0.029
UCCUGGAUGACGAUGCAUAGUAUUUACAAA | 0.0245 ± 0.011
UCCUGGUACAGCUACGAUAGUAUUUAGUAA | 0.183 ± 0.034
UCCUGGAUGUCCUUGCAUAGUAUUUUGAUA | 0.0211 ± 0.0077
UCCUGGAUGUCGAACGUAACUAUAUAGUUA | < 0.0001
UCCUGGAACAGCUUGCAUAGAAUUUACUUA | 0.0289 ± 0.011
UCCUGGAUGAGCUUGCAUAGUAUUUUCAUA | 0.0108 ± 0.0059
UCCUGGAUGAGCUUGCAUAGUAUAAUGAAA | 0.00735 ± 0.0041

Sequence | pre-steady-state target cleavage rate
UCCUGGAUGUGCUUGCAUAGUAUUUCGUUA | 0.0261 ± 0.0098
UCCUGGUACAGCUUGCAUAGUUUUUAGAUA | 0.0378 ± 0.017
UCCUGGAACAGCUUGGAUACUAUUUAGUUA | 0.0744 ± 0.017
UCCUGGAUCAGCUUGCAUAGUAAAAAGAAA | 0.0472 ± 0.015
UCCUGGAUGUCGAAGCAUAGUACUUAGUUA | 0.00746 ± 0.0031
UCCUGGAUGAGCUUGCUUAGUAUUUACAAA | 0.0262 ± 0.011
UCCUGGAACAGCUUCGAUAGUAUUUAGAAA | 0.0923 ± 0.021
UCCUGGAUGUCGUACCAUAGUAUUUAGUUA | 0.0168 ± 0.0047
UCCUGGAUGUCGAUGCAUAGUAUUUUGUUA | 0.0682 ± 0.016
UCCUGGAUCAGCUUGCAUAGUUAUUAGUAA | 0.00826 ± 0.0047
UCCUGGAUGUGCUUGCAUAGUAUUUUGUAA | 0.00939 ± 0.0045
UCCUGCUACAGCUUGCUUAGUAUUUACAAA | 0.0114 ± 0.0054
UCCUGGUACAGCUUGCAUUGUAUUUACUUA | 0.05 ± 0.015
UCCUGGUAGAGCUUGCAUAGUAUUUACAAA | 0.015 ± 0.0066
UCCUGGAUGUCGAAGUCAUAGUAUUUAGUUA | 0.00447 ± 0.003
UCCUGCUACAGCUUGCAUAGUUAUUUCAAA | 0.0109 ± 0.0051

same assay, conditions: auxiliary factor: none (no GTSF1)

Sequence | pre-steady-state target cleavage rate
UCCUGGAUGUCGAACGUUAGGUAUUUAGUUA | < 0.0001
UCCUGCUACAGCUUGCAUAGAUAUUAGAAA | < 0.0001
UCCUGGAUGUCGAACCAUCAGUAUUUAGUUA | < 0.0001
UCCUGGAUCAGCUUGCAUAGGUAUUUAGUUA | 0.00357 ± 0.0027
UCCUGGAUGUCGAACGUUUGUAUUUAGUAA | < 0.0001
UCCUGGAUGUCGUUGCAAAGUUUUUAGUUA | 0.00384 ± 0.0022
UCCUGGAUCAGCUACCAUAGUAUUUACAAA | < 0.0001
UCCUGGAUGUCGAACGUAAGUAAUUAGUUA | < 0.0001
